The record followed here is PubChem BioAssay.

For some of these results: Potency and affinity values are given separately. Calls of active or inactive are those of the source.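 The calls were made as follows, unless noted: active = membrane potential signal rise above negative control mean plus 3 SD in both duplicates, also active in the earlier TRPC4 screen; inactive = the rest.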

Assay [1] deals with TRPC4 beta (transient receptor potential cation channel C4), mouse. The assay can be described thus: activators of mouse TRPC4 channel, confirmation, cell-based, Fluo4 calcium, HEK293 TRPC4beta/mu-opioid, duplicates, 10 µM (AID 2426;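 active = fluorescence ratio normalized to control raised more than 50% in primary screen plus both repeat runs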;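 as to activation: percent rise of integrated ratio over buffer wells lacking compound which define 0%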). The conditions noted are these: Fluo4 calcium fluorescence, at 10 µM; active compounds read high.
Assay [2] relates to transient receptor potential cation channel C4 beta (TRPC4), mouse. The assay can be described thus: activators of mouse TRPC4 channel, confirmation, cell-based, second round, Fluo4, HEK293 TRPC4beta/mu-opioid, 1 µM (AID 2461;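 active = primary screen active and over 50% activation in each of two duplicate runs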;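 as to activation: 0% = wells without test compound as baseline of integrated fluorescence ratio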). The note with it: Fluo4 calcium fluorescence, at 1 µM; active compounds read high.
In assay [3] the test system is TRPC4 (transient receptor potential cation channel C4 beta), mouse. Put plainly: positive allosteric modulators of mouse TRPC4, confirmation, cell-based, second round, Fluo-4, HEK293 TRPC4beta/mu-opioid, 1 µM (AID 2554;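 active = primary screen hit whose fluorescence ratio, in both repeats, exceeds the weak agonist control mean by 3 SD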). The conditions noted are these: DAMGO EC20, Fluo-4 calcium flux, at 1 µM; active compounds read high. On the technique in general: Calcium assays in cells follow changes in intracellular calcium, usually with a dye or a luminescent sensor.

Assay [4] deals with TRPC4 beta (transient receptor potential cation channel C4), mouse. Put plainly: positive allosteric modulators of mouse TRPC4, confirmation, cell-based, Fluo-4, HEK293 TRPC4beta/mu-opioid (AID 2555;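 active = primary screen hit whose calcium fluorescence ratio, in both repeats, exceeds the weak agonist control mean by 3 SD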). The conditions noted are these: DAMGO EC20, Fluo-4 calcium flux, at 10 µM; active compounds read high.
For assay [5], the target named is Short transient receptor potential channel 4 (Mus musculus) (UniProt Q9QUQ5). Put plainly: inhibitors of mouse TRPC4 channel, confirmation, cell-based, Fluo4, HEK293 TRPC4beta/mu-opioid (AID 2636;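 active = calcium signal cut by more than 3 SD below the full-agonist control yet still positive, in both repeats and the earlier primary screen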). The conditions noted are these: DAMGO, Fluo4 calcium flux, at 10 µM; active compounds read high.
Short transient receptor potential channel 4 (Mus musculus), sequence (Q9QUQ5 whole entry, looked up): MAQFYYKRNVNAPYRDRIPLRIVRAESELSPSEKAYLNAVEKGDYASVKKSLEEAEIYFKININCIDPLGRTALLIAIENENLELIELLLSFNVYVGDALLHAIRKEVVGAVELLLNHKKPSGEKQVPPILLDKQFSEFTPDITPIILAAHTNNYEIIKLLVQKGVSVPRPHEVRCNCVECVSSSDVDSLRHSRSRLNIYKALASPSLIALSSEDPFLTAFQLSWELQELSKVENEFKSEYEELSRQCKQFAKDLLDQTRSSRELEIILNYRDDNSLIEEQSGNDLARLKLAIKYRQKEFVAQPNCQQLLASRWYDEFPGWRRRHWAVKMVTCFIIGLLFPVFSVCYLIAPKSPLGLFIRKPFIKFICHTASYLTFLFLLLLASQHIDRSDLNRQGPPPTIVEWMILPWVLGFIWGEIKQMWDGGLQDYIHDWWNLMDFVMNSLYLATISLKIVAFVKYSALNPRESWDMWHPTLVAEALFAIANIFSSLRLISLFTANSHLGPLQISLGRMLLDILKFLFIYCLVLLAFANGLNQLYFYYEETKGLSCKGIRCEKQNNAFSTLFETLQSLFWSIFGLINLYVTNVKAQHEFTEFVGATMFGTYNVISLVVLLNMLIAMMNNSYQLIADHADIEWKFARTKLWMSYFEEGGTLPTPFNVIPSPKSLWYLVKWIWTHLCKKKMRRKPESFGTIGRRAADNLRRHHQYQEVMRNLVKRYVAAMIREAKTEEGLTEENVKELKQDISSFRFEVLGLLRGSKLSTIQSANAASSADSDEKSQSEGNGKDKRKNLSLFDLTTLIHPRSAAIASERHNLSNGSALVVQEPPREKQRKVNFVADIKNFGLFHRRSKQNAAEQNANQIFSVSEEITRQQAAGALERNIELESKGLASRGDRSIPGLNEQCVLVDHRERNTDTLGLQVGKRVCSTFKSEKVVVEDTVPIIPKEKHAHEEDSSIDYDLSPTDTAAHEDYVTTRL
For assay [6] the target is unchanged. The assay can be described thus: inhibitors of mouse TRPC4 channel, confirmation, cell-based, second round, Fluo4, HEK293 TRPC4beta/mu-opioid, 1 µM (AID 2637;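 active = calcium signal ratio cut to more than 3 SD under the fully stimulated control mean yet still positive, in both repeats and the primary screen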). The conditions noted are these: Fluo4 calcium flux, DAMGO, at 1 µM; active compounds read high.
The target is the same in assay [7]. Put plainly: TRPC4 positive allosteric modulators, dose response, cell-based, HEK293 TRPC4/mu-opioid, Fluo-4 calcium, EC20 DAMGO (AID 434941;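 active = earlier screen potentiator hit that boosts the TRPC4 ion channel at some dose, with a dose response; inactive = no potentiation, no dose response, or not a prior hit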;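 also: calcium entry triggered by an EC20 dose of DAMGO at the co-expressed mu-opioid receptor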).
Assay [8] has the same target. The assay can be described thus: mouse TRPC4 channel inhibitors, dose response, cell-based, HEK293 TRPC4/mu-opioid, Fluo-4 calcium (AID 434942;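 active = primary screen inhibitor hit that blocks the TRPC4 channel at some tested dose, yielding a dose curve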).
Assay [9] concerns the target Short transient receptor potential channel 6 (Mus musculus) (UniProt Q61143). The assay can be described thus: inhibition of mouse TRPC6 channel, confirmation, selectivity assay for TRPC4 inhibitor project, cell-based, HEK293, membrane potential dye, duplicate (AID 434948;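 active = active in primary screen and both duplicates, each dropping signal beyond three positive-control SD with fluorescence still positive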). The conditions noted are these: HEK293 TRPC6, membrane potential dye fluorescence, at 10 µM; inhibition: active compounds read high, stimulated with maximal-effect acetylcholine unless noted; outcome: stimulated with maximal-effect acetylcholine unless noted.

Assay [10] has the same target. The assay can be described thus: activation of mouse TRPC6 channel, confirmation, selectivity assay for TRPC4 activator project, cell-based, HEK293, membrane potential dye, duplicate (AID 434950).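 As to activation: 0% = buffer only wells and 100% = acetylcholine maximal-effect wells.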 The note with it: HEK293 TRPC6, membrane potential fluorescence, at 10 µM; active compounds read high.
Assay [11] shares this target. Put plainly: TRPC6 potentiation by TRPC4 potentiator hits, confirmation, selectivity assay for TRPC4 potentiator project, HEK293 cells, membrane potential dye, duplicate (AID 434952;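 active = compound raising the membrane signal above positive-control mean plus 3 SD in both repeats, and a primary screen hit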). The conditions noted are these: HEK293 TRPC6, membrane potential dye fluorescence, at 10 µM; maximal acetylcholine added after compound unless noted.
Assay [12] addresses Short transient receptor potential channel 4 (Mus musculus) (UniProt Q9QUQ5). The assay can be described thus: calcium flux activators in TRPC4/5HT1a cells, counter-screen for TRPC4 activator project, cell-based, second counter screen, HEK293 TRPC4/5HT1a, Fluo-4 (AID 434977;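 active = calcium signal rise above buffer-control mean plus 5 SD in both duplicates, and also a hit in the primary screen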;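 as to activation: plate controls were assay buffer for no effect and maximal serotonin response for full effect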). The conditions noted are these: Fluo-4 calcium flux, at 10 µM; active compounds read high.
Assay [13] can be described thus: calcium flux inhibitors in TRPC4/5HT1a cells, confirmation, counter-screen for TRPC4 inhibitor project, cell-based, second counter screen, HEK293 TRPC4/5HT1a, Fluo-4 (AID 434978;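 active = primary screen active whose calcium signal fell more than 3 SD beyond the full-serotonin control mean in both duplicate plates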;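 also: serotonin given first at submaximal then at maximal dose after compound preincubation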). The note with it: Fluo-4 calcium flux, at 10 µM; inhibition: active compounds read high, serotonin added to trigger calcium flux unless noted; outcome: serotonin added to trigger calcium flux unless noted.

The test system of assay [14] is TRPC4 (mouse), co-expressed with 5HT1a in HEK293. Put plainly: calcium flux potentiators in TRPC4/5HT1a cells, confirmation, counter-screen for TRPC4 potentiator project, cell-based, second counter screen, HEK293 TRPC4/5HT1a, Fluo-4 (AID 434979;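 active = signal rise over 3 SD above mean of control wells given weak agonist, in both repeats and first screen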). The conditions noted are these: Fluo-4 calcium flux, at 10 µM; outcome: serotonin added at its EC20 dose unless noted; potentiation: active compounds read high, serotonin added at its EC20 dose unless noted.

Assay [15] in a line: calcium flux activation in mu-opioid HEK293 cells, confirmation, counter-screen for TRPC4 activator project, cell-based, HEK293 mu-opioid receptor line (AID 449723;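 active = hit in primary screen, with calcium signal over 5 SD above buffer well mean in both duplicates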;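 also: counter screen cells carry the mu-opioid receptor alone and lack TRPC4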). The conditions noted are these: Fluo-4 calcium fluorescence, at 10 µM; active compounds read high.
Assay [16] in a line: calcium flux enhancement in mu-opioid HEK293 cells, confirmation, counter-screen for TRPC4 allosteric potentiator project, cell-based, HEK293 mu-opioid receptor line (AID 449724;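 active = calcium signal rise more than 3 SD above the low-dose agonist control mean, in both duplicate plates and the primary screen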;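 also: HEK293 cells carrying mu-opioid receptor only with no TRPC4 channel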). The note with it: Fluo-4 calcium flux, at 10 µM; compound added before EC20 DAMGO stimulus unless noted.

Short transient receptor potential channel 6 (Mus musculus), sequence (Q61143 whole entry, looked up): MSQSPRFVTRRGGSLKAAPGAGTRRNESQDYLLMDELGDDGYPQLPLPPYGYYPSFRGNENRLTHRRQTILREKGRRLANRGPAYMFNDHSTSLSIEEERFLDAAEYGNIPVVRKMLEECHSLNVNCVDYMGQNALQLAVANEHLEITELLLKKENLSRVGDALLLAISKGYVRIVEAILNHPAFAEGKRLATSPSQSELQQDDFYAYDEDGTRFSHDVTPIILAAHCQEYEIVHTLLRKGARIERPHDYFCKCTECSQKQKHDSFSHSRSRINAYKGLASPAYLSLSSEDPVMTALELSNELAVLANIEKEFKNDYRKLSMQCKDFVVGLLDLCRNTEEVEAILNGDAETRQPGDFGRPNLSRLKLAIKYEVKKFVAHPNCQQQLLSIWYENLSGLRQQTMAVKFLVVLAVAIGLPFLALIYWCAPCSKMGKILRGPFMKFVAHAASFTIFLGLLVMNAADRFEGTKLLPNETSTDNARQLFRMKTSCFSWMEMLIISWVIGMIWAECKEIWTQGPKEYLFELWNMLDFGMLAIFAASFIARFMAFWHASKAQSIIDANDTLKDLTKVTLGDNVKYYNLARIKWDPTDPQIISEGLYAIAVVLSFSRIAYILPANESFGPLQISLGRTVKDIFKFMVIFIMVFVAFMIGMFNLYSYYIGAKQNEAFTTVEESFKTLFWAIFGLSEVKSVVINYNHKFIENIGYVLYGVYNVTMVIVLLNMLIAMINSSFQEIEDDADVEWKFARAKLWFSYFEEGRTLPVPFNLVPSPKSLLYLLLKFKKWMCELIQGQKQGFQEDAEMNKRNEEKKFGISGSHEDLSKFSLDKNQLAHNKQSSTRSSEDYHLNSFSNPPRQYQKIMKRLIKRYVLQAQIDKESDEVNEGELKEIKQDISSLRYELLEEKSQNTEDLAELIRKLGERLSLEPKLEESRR

Consider `CN1CCN(c2ccc([N+](=O)[O-])c3cccnc23)CC1`, for which the activation was 85% (active) in assay [1], 78% (active) in assay [2] and 25.7% (active) in assay [12]. The figures for the potentiation in assay [3], in [4] and in [14] were 33% (active), 26% (active) and 16.9% (active), respectively. Besides, the result in assay [5], in assay [6], in [7], in assay [8], in assay [9] and in assay [10] was inactive. The outcome in [11], in [13], in assay [15] and in assay [16] was inactive.

As for `O=[N+]([O-])c1ccc(N2CCNCC2)c(Cl)c1`, the result in assay [1], in assay [2], in [5], in assay [6], in assay [7] and in [8] was inactive. Also, the molecule was classed as inactive in assay [9], in assay [10], in assay [11], in assay [13], in [14] and in assay [15]. The outcome in [16] was inactive. The potentiation in assay [3] was 26% (active); in assay [4], 28% (active). Besides, the activation in [12] was 5.58% (active).

Regarding `Cc1ccc(Cl)cc1N1CCN(CCN)CC1`, the activation is 131% (active) in assay [1], 119% (active) in assay [2] and 53.8% (active) in [12]. Also, the outcome in assay [3], in assay [4], in assay [5], in [6], in assay [7] and in assay [8] was inactive. For the same molecule, the molecule was classed as inactive in [9], in [10], in [11], in assay [13], in assay [14] and in assay [15]. In addition, the result in [16] was inactive.

Consider `Cc1ccc(NC(=S)NCCc2cnc[nH]2)cc1C`, for which the activation in [1] was 199% (active); in [2] it was 106% (active); in assay [12], 85% (active). Moreover, the result in [3], in assay [4], in assay [5], in assay [6], in assay [7] and in assay [8] was inactive. The outcome in [9], in [10], in assay [11], in assay [13], in [14] and in assay [15] was inactive. Besides, the result in assay [16] was inactive.

`c1ccc2sc(N3CCNCC3)nc2c1`: the activation was 97% (active) in [1], 78% (active) in [2], 29.5% (active) in [10] and 51.8% (active) in [12]. The outcome in assay [3], in assay [4], in assay [5], in assay [6], in [7] and in assay [8] was inactive. For the same molecule, the molecule was classed as inactive in [9], in [11], in [13], in [14], in [15] and in assay [16].

For the molecule `O=[N+]([O-])c1ccc(N2CCNCC2)cc1NC1CC1`, the activation is 64% (active) in assay [1], 67% (active) in assay [2] and 26.6% (active) in assay [12]. Besides, the outcome in [3], in [4], in [5], in assay [6], in [7] and in assay [8] was inactive. Further, the molecule was called inactive in assay [9], in assay [10], in assay [11], in assay [13], in [14] and in assay [15]. Moreover, in [16], the outcome was inactive.

As to `Cc1ccccc1C(O)(Cc1ccccc1)C1CN2CCC1CC2` (configuration not stated), the activation in assay [1] is 109% (active); in assay [10] it was 51% (active). Also, the result in assay [2], in [3], in [4], in [5], in [6] and in [7] was inactive. Moreover, the outcome in assay [8], in [9], in assay [11], in assay [12], in assay [13] and in [14] was inactive. Besides, the result in assay [15] and in assay [16] was inactive.
